These results are taken from the supplement of paper PMC10681739.

The first assay deals with T1, ETS1 (UniProt P14921).
T1 sequence: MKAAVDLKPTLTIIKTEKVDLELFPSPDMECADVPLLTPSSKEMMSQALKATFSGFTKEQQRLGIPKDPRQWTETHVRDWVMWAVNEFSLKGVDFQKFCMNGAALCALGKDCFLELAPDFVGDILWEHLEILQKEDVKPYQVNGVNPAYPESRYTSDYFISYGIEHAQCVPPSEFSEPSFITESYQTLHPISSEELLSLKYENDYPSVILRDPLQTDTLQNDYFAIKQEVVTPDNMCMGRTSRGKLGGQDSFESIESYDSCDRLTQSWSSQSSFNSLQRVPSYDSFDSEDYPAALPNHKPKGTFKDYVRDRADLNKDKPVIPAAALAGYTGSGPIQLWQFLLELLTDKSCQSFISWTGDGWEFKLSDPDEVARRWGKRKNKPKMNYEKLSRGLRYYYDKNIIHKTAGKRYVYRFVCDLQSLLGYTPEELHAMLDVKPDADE
Put plainly: ETS1 binding intensity (PBM fluorescence), ETS1 alone (arbitrary fluorescence units); higher = stronger binding. The note with it: ETS1 concentration 1 nM; RUNX1 concentration 0 nM.
As for CAAAGCAACCCAAGGGGATGTGGTCACTGGGGTGAG, the ETS1 binding intensity was determined as 413.
Still for that read-out and setting: with TGAAGTTCAGGGGGAAGTGGTTAGAGTCCCTGCGAG the figure was 494; with GCGCCATTTCCGCTGCGCAAGGCACCACAGGCCCTG, 1140; with GAGTGGGGGTGGGGAGGAAGCCACAGGGCCGGGCTG, 624.
Same read-out and setting: with CTGCGCTTCCGCTTCACCCGGAGTACAGCGGTCCTG the figure was 842.
Same read-out and setting: in the case of GCTCTGGCGGAAGATGTCCCTGCGGTGCAGCTGCCG it was 397; in that of CTCTGAAGGAAGTGATGTTAGACGGCTGTGGGTGGT, 545; in that of GCATTTCTCAGAAAAGGAAGCGGTTGTGCCGGGAGG, 1530.
For TTGCGTCACGTCCGGCCTGCGAGTTACCGCCCACTC, the ETS1 binding intensity stood at 690.
On the same count and under the same terms, in the case of GCTGTAGGAAATGTTATTCGCCGCGGTCAGGACAGG it was 546; in that of TGCCCAGTACTTCCTCTTGTGGGGGAGCACAACTTG, 569.
Same read-out and setting: in the case of GACGGGATGTAGGTTTTCAGCCGTGGCCACAGGAGA it was 496; in that of CTGTTCTCATCCGCCCGCTCTGAGTCACCCACACCT, 465.
The sequence CGCCGTAGGAGGAAGCCGCGGCCGCAACGCTCCTGG displayed an ETS1 binding intensity of 454.
Same read-out and setting: in the case of CAGCAAGCGTCCAGGAAGTGTGTGGGGGAGGTGTGG it was 2010; in that of CCCCTTCATCCGCCTCTCTCTCACCGCGCCGCTCCC, 449; in that of GACAGGATACAAGAATTCCGCGGACTGCCGCAGTCG, 642.
As to GTACGCTCTTCACTTCCCGTACCCGCGCCCGGCAGG, the ETS1 binding intensity amounted to 609.
Same read-out and setting: in the case of AGCGGCTTCCTGCTGGGCTTTTGCACTCCCCACAAC it was 510; in that of AGGGTGTACTCGGAAGTTTCGAGTGGTTGCTTGGTT, 451; in that of TCTGAGAATGCAGGATATGTGTGTGGTCTCTAGTCA, 1240.
Still for that read-out and setting: in the case of CCAGGCGTTTCCGGGTTCCCGCGGTCCCGTCCCCCA it was 1340.
Same read-out and setting: in the case of CAGGGAAGTTCGAACTGGGCGGGGCCCACCGCAGTT it was 336; in that of TGGGATTCTCACTTCCGATCAGCGGTCCTGAACCCG, 707; in that of GCACCGTGGCACTTCCGCGAGCGCCGCAGGCCCTGC, 461.
Consider CCAGATTAGGAAACCCACCCGGCCCACAAAAAGCGG, for which the ETS1 binding intensity is 445.
On the same count and under the same terms, with GGAAAGCGGAAGAAAAAAGCAAGATGGGACCGCAAG the figure was 445.
In turn, CTTCCTTCCCTTCCTTCTGCTCCCTCCCACAGCCGC gave an ETS1 binding intensity of 519.
Still for that read-out and setting: in the case of GGTCACATCCTTTCCCTTCTGTGTCTCAGCCGCAGT it was 421.
Still for that read-out and setting: in the case of TGTCCGGGCAGGAAGGGGTGCTCTGTGGGCTTGGAG it was 948; in that of TATCACGTTTCCTGCTGCTGCACCGCGACCTCAGCT, 513.
Still for that read-out and setting: with GCACCATCTCCCGACTTCCGCGGTGTCCCAGGTCCT the figure was 559; with GGCGCCTCTTTCCGCCCCCGCCCACAATCGAGCGCA, 535; with AGGAGTGACGAGGCGGACGTGCGGGGGCGGGGGTGT, 461.
CCAGAGCAGGATGTTCTGCTGTGGCTAGATAAGCCC yielded an ETS1 binding intensity of 907.
The same measure, in the same setting: in the case of CTATATCACATCCTTTCTCTGACCGCGCTGACTTCG it was 452.
On the same count and under the same terms, in the case of GGTCTGGAGGATGTTTGCAGCTGCTGTGGGTGGTGG it was 586.
Still for that read-out and setting: in the case of AGACCCGGACCGGAACCTTGGCGCGGTGACGCTAGT it was 1050.
GAACCCAGGTCTGCTTCCTGTGGCCACCATCTGTGC gave an ETS1 binding intensity of 761.

The target of a further assay is T1, ETS1. Briefly: ETS1 binding intensity (PBM fluorescence) in presence of RUNX1, normalised to ETS1-only experiment (arbitrary fluorescence units); higher = stronger binding. The conditions noted are these: ETS1 concentration 1 nM; RUNX1 concentration 25 nM.
As for CAAAGCAACCCAAGGGGATGTGGTCACTGGGGTGAG, the ETS1 binding intensity was determined as 1800.
The same measure, in the same setting: in the case of TGAAGTTCAGGGGGAAGTGGTTAGAGTCCCTGCGAG it was 674; in that of GCGCCATTTCCGCTGCGCAAGGCACCACAGGCCCTG, 943; in that of GAGTGGGGGTGGGGAGGAAGCCACAGGGCCGGGCTG, 771.
Same read-out and setting: with CTGCGCTTCCGCTTCACCCGGAGTACAGCGGTCCTG the figure was 713; with GCTCTGGCGGAAGATGTCCCTGCGGTGCAGCTGCCG, 465; with CTCTGAAGGAAGTGATGTTAGACGGCTGTGGGTGGT, 785.
For GCATTTCTCAGAAAAGGAAGCGGTTGTGCCGGGAGG, the ETS1 binding intensity came to 2100.
Consider TTGCGTCACGTCCGGCCTGCGAGTTACCGCCCACTC, for which the ETS1 binding intensity turned out to be 603.
The same measure, in the same setting: in the case of GCTGTAGGAAATGTTATTCGCCGCGGTCAGGACAGG it was 710.
Still for that read-out and setting: with TGCCCAGTACTTCCTCTTGTGGGGGAGCACAACTTG the figure was 424; with GACGGGATGTAGGTTTTCAGCCGTGGCCACAGGAGA, 559; with CTGTTCTCATCCGCCCGCTCTGAGTCACCCACACCT, 441.
Same read-out and setting: with CGCCGTAGGAGGAAGCCGCGGCCGCAACGCTCCTGG the figure was 816; with CAGCAAGCGTCCAGGAAGTGTGTGGGGGAGGTGTGG, 1920; with CCCCTTCATCCGCCTCTCTCTCACCGCGCCGCTCCC, 330.
In the case of GACAGGATACAAGAATTCCGCGGACTGCCGCAGTCG, the ETS1 binding intensity turned out to be 649.
Turning to GTACGCTCTTCACTTCCCGTACCCGCGCCCGGCAGG, the ETS1 binding intensity came out at 634.
The same measure, in the same setting: in the case of AGCGGCTTCCTGCTGGGCTTTTGCACTCCCCACAAC it was 523.
Same read-out and setting: in the case of AGGGTGTACTCGGAAGTTTCGAGTGGTTGCTTGGTT it was 513; in that of TCTGAGAATGCAGGATATGTGTGTGGTCTCTAGTCA, 1510.
Still for that read-out and setting: with CCAGGCGTTTCCGGGTTCCCGCGGTCCCGTCCCCCA the figure was 1330.
As for CAGGGAAGTTCGAACTGGGCGGGGCCCACCGCAGTT, the ETS1 binding intensity worked out at 488.
Still for that read-out and setting: with TGGGATTCTCACTTCCGATCAGCGGTCCTGAACCCG the figure was 622.
Regarding GCACCGTGGCACTTCCGCGAGCGCCGCAGGCCCTGC, the ETS1 binding intensity came out at 360.
CCAGATTAGGAAACCCACCCGGCCCACAAAAAGCGG: the ETS1 binding intensity came to 302.
The same measure, in the same setting: in the case of GGAAAGCGGAAGAAAAAAGCAAGATGGGACCGCAAG it was 928; in that of CTTCCTTCCCTTCCTTCTGCTCCCTCCCACAGCCGC, 436.
Still for that read-out and setting: in the case of GGTCACATCCTTTCCCTTCTGTGTCTCAGCCGCAGT it was 449; in that of TGTCCGGGCAGGAAGGGGTGCTCTGTGGGCTTGGAG, 1050.
On the same count and under the same terms, with TATCACGTTTCCTGCTGCTGCACCGCGACCTCAGCT the figure was 492; with GCACCATCTCCCGACTTCCGCGGTGTCCCAGGTCCT, 434; with GGCGCCTCTTTCCGCCCCCGCCCACAATCGAGCGCA, 399.
In the case of AGGAGTGACGAGGCGGACGTGCGGGGGCGGGGGTGT, the ETS1 binding intensity stood at 458.
Still for that read-out and setting: in the case of CCAGAGCAGGATGTTCTGCTGTGGCTAGATAAGCCC it was 916.
The same measure, in the same setting: in the case of CTATATCACATCCTTTCTCTGACCGCGCTGACTTCG it was 481; in that of GGTCTGGAGGATGTTTGCAGCTGCTGTGGGTGGTGG, 530.
Consider AGACCCGGACCGGAACCTTGGCGCGGTGACGCTAGT, for which the ETS1 binding intensity came to 975.
On the same count and under the same terms, with GAACCCAGGTCTGCTTCCTGTGGCCACCATCTGTGC the figure was 684.
